Bioassay records deposited in PubChem BioAssay by National Center for Advancing Translational Sciences (NCATS).
S16 viability = Cell viability qHTS assay in S16 Pmp22-F2sN cells; hit rate 0.48% among 43,000; Potency, µM (top dose mostly 57.5 µM), for the others: at the top dose activity change, negative = cytotoxicity, hits mostly cytotoxic; S16 Pmp22-F2sN Schwann cells viability, CellTiter-Glo, 24 h; AID 1508642, 2021; also: nearly all actives have a fitted effect of over 65% in size
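Luminescence from CellTiter-Glo, read by CCD camera after a 15 min room-temperature incubation, served as the viability signal. Reporter Schwann cells (S16 Pmp22-F2sN) had been treated with pin-transferred compounds for 24 h at 37C.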
mTORC1 inh = Acumen qHTS Assay for Inhibitors of the mTORC1 Signaling Pathway in MEF (Tsc2-/-, p53-/-) Cells: Sytravon; AID 493208, 2011; Tsc2-/- p53-/- MEF, phospho-rpS6 immunofluorescence/PI, 24 h; Potency, µM (series often up to 38.3 µM), for the others: top-dose activity change, negative = inhibition, usual class: inhibitors; hit rate 0.78% among 44,000;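 also: plate controls were DMSO for no effect and rapamycin for full effect; nearly all actives have a fitted effect of over 50% in size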
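Compounds act on Tsc2-/-, p53-/- fibroblasts carrying an empty vector for 24 h before fixation and dual staining for phospho-S6 and DNA (propidium iodide). Values are percentages of cells above a rapamycin-defined pS6/PI threshold.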
PMP22 txn = Cell-based coincidence reporter assay to measure PMP22 gene transcription in S16 Pmp22-F2sN cells - Primary screen; AID 1508649, 2021; Potency, µM (series often up to 57.5 µM), for the others: at the highest dose activity change, negative = inhibition, actives largely listed as inhibitors; S16 Pmp22-F2sN Schwann cells (luciferase reporters placed in the Pmp22 gene), FLuc/NLuc coincidence luminescence, 24 h; hit rate 2% among 43,000; active = clear falling dose curves in both reporters; inconclusive = both reporters move, but less clearly or upward; inactive = either reporter flat; the % is the NLuc reporter signal
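Schwann cells carrying the coincidence reporter were exposed to library compounds for 24 h at 37C, then lysed and read for FLuc and, after quenching, NLuc luminescence on a CCD imager.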
p53null 39C tox = qHTS Screen for Compounds that Selectively Target Cancer Cells with p53 Mutations: Cytotoxicity of p53 Null Cells at the Nonpermissive Temperature | H1299 p53-null (neo) cells, 39C, ATPlite viability, 24 h | Potency, µM (titrated, usually from 46.1 µM), inactives show at the highest dose activity, negative = cell killing, hits mostly cytotoxic | hit rate 0.97% among 55,000 | AID 904, 2007;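 also: 0% = DMSO only and -100% = full killing by 100 µM tamoxifen; nearly all actives have a fitted effect of over 50% in size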
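Concentration-response (up to 46 uM) was run for 24 h at the nonpermissive 39C on H1299-p53A138V or H1299-neo cells. ATP content was measured with ATPlite luminescence. AC50 values were Hill-modeled after normalizing between DMSO and 100 uM tamoxifen killing.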
p53null 32C tox = qHTS Screen for Compounds that Selectively Target Cancer Cells with p53 Mutations: Cytotoxicity of p53 Null Cells at the Permissive Temperature; H1299-neo p53 null cells, ATP luminescence, 24 h, 32C; Potency, µM (highest dose often 46.1 µM), without a hit: at the highest dose activity change, negative = cytotoxicity, hits mostly cytotoxic; hit rate 0.62% among 55,000; AID 903, 2007;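 also: 0% = DMSO only and -100% = full killing by 100 µM tamoxifen; nearly all actives have a fitted effect of over 55% in size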
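H1299-neo (p53-null) cells, 600/well, were pre-incubated overnight at 37C, then exposed to compounds at up to 46 uM for 24 hr at 32C. Viability was measured as ATP content by luminescence, and AC50 values came from Hill fits.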
OvCa metastasis = Primary qHTS assay for Inhibitors of ovarian cancer metastasis using an organotypic tumor microenvironment (TME) model; SKOV3ip1-GFP adhesion/invasion on 3D omental model, fluorescence; Potency, µM (titrated, usually from 45.8 µM), inactives show at the highest dose activity change, negative = inhibition, most hits filed as inhibitors; hit rate 0.1% among 46,000; AID 1963576, 2024;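 also: plate controls were DMSO wells for no effect and tomatine positive control wells for full effect; nearly all actives have a fitted effect of over 65% in size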
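Adhesion/invasion was scored as fixed GFP-labeled SKOV3ip1 cell counts (488/509 nm), normalized to DMSO and tomatine controls. Cancer cells in serum-free medium, with four compound doses (0.36-46 umol/L), sat 2 hr at RT then 16 hr at 37 C on a 48 hr fibroblast/mesothelial/ECM culture.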
An asterisk follows results filed as active; i = inactive; ? = inconclusive; / = no result shown; [ ] = dose if it differs, or a comment. Compounds with a hit are over-represented: about 3% of the library has one in this group of screens. Unless noted, calls follow the shape of the dose curve; as a rule, active = well fitted curve in the direction sought with a large enough effect; inconclusive = small, poorly fitted or top-dose-only effect, or another doubt; inactive = no such curve, though single readings can be large; an effect the other way counts as inactive or inconclusive. Unless noted, % is scaled to controls: 0 for no effect and ±100 for the full control effect; potency is read from the fitted curve at half-maximal effect.

SMILES | S16 viability | mTORC1 inh | PMP22 txn | p53null 39C tox | p53null 32C tox | OvCa metastasis
CC(=O)c1ccc(NS(=O)(=O)c2ccc(-c3cnc(C4CC4)o3)cc2)cc1 | 6.0% | -1.5% | -2.6% | 0.2% | ? | i
CCOC(=O)c1ccc(N2C(=O)c3n[nH]c(-c4ccco4)c3C2c2ccc(O)c(OCC)c2)cc1 (stereo not given) | ? | ? | ? | 26.8% | 7.8% | -1.7%
Cc1cccc(NC(c2cccc(Cl)c2)c2ccc3cccnc3c2O)n1 (stereo not given) | ? | ? | ? | 2.51µM* | ? | i
Cc1ccc(N(C)S(=O)(=O)c2ccc(-c3cnc(C4CC4)o3)cc2)cc1 | ? | 0.6% | 14.1µM* | ? | -13.6% | -29.5%
N[C@@H](CC(=O)N1CCn2c(nnc2C(F)(F)F)C1)Cc1cc(F)c(F)cc1F | / | / | / | / | / | -2.0%
Cc1cccc(CS(=O)(=O)c2ncc(Cl)c(C(=O)NCc3ccccc3)n2)c1 | 20µM* | 18.5µM* | ? | ? | 19.1% | -12.4%
COc1cc(Cl)c(C)cc1NC(=O)c1cc2c(s1)-c1c(C)cccc1OC2 | -5.1% | -8.6% | ? | -17.7% | -10.4% | -18.5%
CCc1cccc(NC(=O)Cn2c(=O)n(CC(=O)NCCc3ccccc3)c(=O)c3ccccc32)c1 | -5.0% | 3.9% | ? | 12.6µM* | 12.6µM* | 0.3%
COc1cc(Cl)c(C)cc1NC(=O)c1cc2ccc3cccnc3c2[nH]1 | -1.3% | -1.9% | ? | -9.8% | 20µM* | i
Cc1ccc(Cn2c(=O)n(CC3CCC(C(=O)N4CCOCC4)CC3)c(=O)c3sccc32)cc1 (stereo not given) | 3.9% | 2.6% | 8.6% | 9.6% | -5.5% | -8.5%
CCc1nnc(NC(=O)c2nc(S(=O)(=O)Cc3ccc(C)cc3)ncc2Cl)s1 | ? | ? | ? | 15.8µM* | ? | ?
Cc1ccccc1Nc1c(-c2ccc(N3CCOCC3)cc2)nc2ccccn12 | -13.2% | ? | -0.3% | 0.316µM* | 1.58µM* | -6.1%
Cc1nnc(C(C)C)n1C1C[C@H]2CC[C@@H](C1)N2CC[C@H](NC(=O)C1CCC(F)(F)CC1)c1ccccc1 (stereo not given in full) | / | / | / | / | / | 6.9%
Oc1ccc(NCc2ccccc2OCc2ccc(Cl)cc2)cc1 | 20µM* | ? | ? | ? | -26.0% | i
COc1ccc(C2CC(=O)c3cc(-c4nc(-c5ccc(Cl)cc5)cs4)c(=O)[nH]c3C2)cc1 (stereo not given) | 5.2% | 1.8% | ? | 10.2% | 4.3% | 10.2%
CC1=C[C@@H]2[C@@H]([C@@H](O)C[C@@]3(C)[C@H]2C[C@@H](C)[C@]3(O)C(=O)CO)[C@@]2(C)Cc3cnn(-c4ccccc4)c3C=C12 | / | / | / | / | / | -18.2%
COc1cc(CNc2ccc3[nH]c(=O)[nH]c3c2)cc(Br)c1OCc1ccc(F)cc1 | ? | -20.5% | 1.89µM* | -15.1% | -29.2% | -7.3%
Cc1cccc(CS(=O)(=O)c2ncc(Cl)c(C(=O)Nc3nnc(C(C)C)s3)n2)c1 | ? | 16.5µM* | 9.58µM* | 12.6µM* | 39.3% | ?
CCOCCCNC(=O)c1ccc(-n2c(-c3ccccc3)cc3c2CCCC3)cc1 | ? | -13.1% | ? | 24.7% | 24.0% | 8.2%
COc1ccc(CSc2nc3ccncc3n2Cc2nc(-c3ccc(OC)c(OC)c3)oc2C)cc1 | -21.0% | -4.7% | -61.9% | ? | 12.6µM* | 2.7%
COc1ccc(OCC(=O)Nc2ccc(-c3nc4cc(C)c(C)cc4o3)cc2)cc1 | 6.7% | -1.4% | -3.2% | 7.3% | -9.5% | -9.4%
CCN(CC)CCOc1ccc(C(=C(Cl)c2ccccc2)c2ccccc2)cc1 | / | / | / | / | / | 3.7%
Cc1cc(N2CCN(C)CC2)nc2ccc(NC(=O)Nc3cccc(Cl)c3)cc12 | 25.1µM* | ? | ? | ? | 0.8% | -10.4%
C[C@H](NC(=O)[C@@H](O)c1cc(F)cc(F)c1)C(=O)N[C@@H]1C(=O)N(C)c2ccccc2-c2ccccc21 | / | / | / | / | / | -0.2%
Cc1c(Cl)ccc2sc(NC(=O)c3ccc(S(=O)(=O)N4CCCc5ccccc54)cc3)nc12 | 11.8% | 14.7µM* | -17.1% | -9.5% | 16.5% | 6.6%
SMILES | S16 viability | mTORC1 inh | PMP22 txn | p53null 39C tox | p53null 32C tox | OvCa metastasis
O=C(C[C@@H]1CC=CCCC(=O)O[C@H](c2ccccc2)CNC1=O)NCc1ccc(Cl)cc1 | / | / | / | / | / | 41.8%
CCCCC(C)(C)[C@H](O)C=C[C@H]1[C@H](O)CC(=O)[C@H]1CC=CCCCC(=O)O | / | / | / | / | / | -15.4%
COc1ccccc1CNC(=O)CCCCn1c(=O)c2ccccc2n(Cc2ccccc2F)c1=O | 2.8% | 0.5% | ? | 1.7% | 16.8% | 4.3%
Cc1cccc(OC(=O)c2cc(-c3ccc4c(c3)OCCO4)on2)c1C | 2.6% | 3.4% | -14.3% | 31.6µM* | 15.8µM* | i
COc1ccc(CCNC(=O)C(C)n2nc(C)c3sc4ccccc4c3c2=O)c(OC)c1 (stereo not given) | -0.3% | 2.93µM* | -9.6% | ? | -21.4% | i
Cc1ccc(S(=O)(=O)c2nnn3c2nc(NC2CCCCC2)c2sccc23)cc1C | ? | 7.36µM* | ? | 27.8% | 3.7% | 25.2%
Cc1ccc(C)c(NC(=O)c2nc(S(=O)(=O)Cc3ccc(F)cc3)ncc2Cl)c1 | ? | 2.07µM* | 7.61µM* | ? | -0.6% | 11.2µM*
CC(C)c1cnn2c(NCc3ccccc3)cc(NCCCCCCN)nc12 | / | / | / | / | / | -29.4%
Cc1ccc(-n2c(SCc3cccc(F)c3)nc3[nH]ncc3c2=O)cc1C | ? | 1.2% | ? | 11.4% | 19.1% | 3.9%
O=C(CSc1nc2ccsc2c(=O)n1-c1ccc(Cl)cc1)NCc1ccc(Cl)cc1 | 6.3% | -3.0% | ? | 15.2% | 0.8% | i
O=C(CCCN1C(=O)C(c2ccccc2)Oc2cccnc21)Nc1ccccc1C(F)(F)F (stereo not given) | 19.4% | -5.8% | ? | 10.0% | 2.6% | i
